In PubChem BioAssay (NCI):
Compounds without any hit were thinned out: in the full panel of roughly 83,000, 20% have a hit.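 A percent growth of 40 corresponds to 60% growth inhibition; 0 means no net growth; -100 means all cells died. Active threshold: below 10.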 A number with no mark means an inactive call. Calls of active or inactive are those of the source.

Each compound was assayed on PC-3 prostate (assay: NCI-60 one-dose screen, 48 h (100 = growth as untreated, 0 = no growth, -100 = all killed)). Conditions: 10 µM unless noted.

Compound	growth
COC(=O)[C@]12CC[C@@H](C)[C@H](C)[C@@H]1C1=CC(=O)[C@@H]3[C@@]4(C)C[C@@H](OC(C)=O)[C@H](OC(C)=O)[C@@](C)(COC(C)=O)[C@@H]4C(=O)C[C@@]3(C)[C@]1(C)CC2	2.41% (active)
COc1ccc(/C(=C\c2ccc3c(c2)OCO3)C(=O)Nc2nc3ccccc3s2)cc1OC	92.1%
O=C1c2cccc3cccc(c23)C(=O)N1CC#Cc1ccc2c3c(cccc13)C(=O)N(CCO)C2=O	84.8%
CCCCC/C(=C\c1ccccc1)C1OC(C)C(C)O1 (centres undefined)	69.6%
COc1ccc2c(c1)c(-c1nc(-c3c[nH]c4ncccc34)cs1)cn2CCNC(=O)OC(C)(C)C	31.8%
COc1ccc(C2c3ccccc3NC(=O)N2C2CCN(C)CC2)c(OC)c1 (centres undefined)	94.4%
COc1cccc(-c2nn(-c3ccccc3)cc2-c2ccnc(NCCCNS(=O)(=O)c3ccc(Cl)cc3)c2)c1	25.1%
CC(CNc1nc(Nc2ccc(Cl)c(Cl)c2)nc(C(Cl)(Cl)Cl)n1)N(C)C (centres undefined)	-40.3% (active)
COc1ccc2c(c1)c1nc3cc(C)c(C)cc3nc1n2CCN(C)C	-14.4% (active)
Oc1cc(/C=C/c2nc(N3CCOCC3)c3cc(Cl)c(Cl)cc3n2)cc(O)c1O	101%
COC(=O)CCCCCn1c2ccccc2c2c3c(c4c5ccccc5[nH]c4c21)C(=O)N(O)C3=O	34.3%
NCCn1cc(-c2nc(-c3c[nH]c4ncccc34)cs2)c2ccccc21	70.2%
O=C1c2ccccc2NC(c2cn(-c3ccccc3)nc2-c2cccnc2)N1Cc1ccccc1 (centres undefined)	76.5%
COc1cnc2c(c1)C(=O)c1c-2n(CCCNCCN2CCOCC2)c(=O)c2cc([N+](=O)[O-])ccc12	15.7%
CCCCC[C@H]1C/C=C2/C(=O)C=C[C@@H]2C/C=C\CCCC(=O)O[C@@H](CCCCC)C/C=C2/C(=O)C=C[C@@H]2C/C=C\CCCC(=O)O1	-71% (active)
COc1ccc2c(c1)c(-c1nc(-c3c[nH]c4ncccc34)cs1)cn2CCCN1CCCCC1	28.5%
CCN(CC)CCCCCCNc1ccnc2cc(Cl)ccc12	87%

Compound	growth
N#Cc1c(-c2ccc(O)cc2)c2c(N)nn(-c3ccccc3)c2[nH]c1=O	102%
CC(C)(C)c1[nH]nc2c1C(c1cc3ccccc3[nH]c1=O)Nc1cc(C(=O)OCc3ccccc3)ccc1N2 (centres undefined)	41.4%
c1cnc2[nH]cc(-c3csc(-c4cn(CCCN5CCCCC5)c5ccccc45)n3)c2c1	34.9%
COC(=O)[C@]12CC[C@@H](C)[C@H](C)[C@@H]1C1=CC[C@@H]3[C@@]4(C)CC(=O)[C@H](OC(=O)c5ccco5)[C@@]5(C)COC(=C45)C[C@@]3(C)[C@]1(C)CC2	17.3%
O=C1/C(=C\C(Cl)=C/c2ccc([N+](=O)[O-])cc2)SC(=S)N1CCc1ccc(O)cc1	-14.8% (active)
O=c1c(CNc2ccc(S(=O)(=O)Nc3ncccn3)cc2)coc2ccccc12	92.2%
CCN(CC)CCCCCNc1cc(OC(=O)c2ccccc2)cc2cccnc12	77%
COc1cc2c(cc1-c1c(C)noc1C)ncc1nc(C3CC3)n([C@H](C)COC(F)F)c12	39.1%
COc1cc2nc(Cl)nc(Nc3cccc(C(=O)/C=C/c4ccc(F)cc4)c3)c2cc1OC	46.4%
CN1CCN(CCOc2ccc(-c3cnc4c(-c5ccccc5F)cnn4c3)cc2)CC1	32.4%
CN(C)CCCC1(c2ccc(F)cc2)OCc2cc(-c3ccc(C(F)(F)F)nc3)ccc21 (centres undefined)	68.7%
Cn1cc(-c2nc(-c3c[nH]c4ncccc34)cs2)c2cc(Cl)ccc21	42.4%
CCC(CC)C(=O)OC(C)COc1ccc(C(C)(C)C)cc1 (centres undefined)	73.2%
NCCNc1nc(-c2ccccc2)nc2nc(-c3ccccc3)oc12	80.4%
CCCCN1CCCCn2c1nc1c2c(=O)n(C)c(=O)n1C	108%
CCc1nnc(NC(=O)c2ccoc2COc2ccccc2)s1	67%
CC1(C)C(=O)/C(=C\c2cccnc2)C[C@]2(C)[C@H]3CC[C@@H]4[C@@H](C(=O)/C=C/c5ccncc5)CC[C@@]4(C)[C@]3(C)CC[C@@H]12	19.5%
